Growth data for 40 compounds are collected here from PubChem BioAssay (NCI).

Structures are written as SMILES. This is part of a sample that, as a whole, favours compounds with a hit. Of some 83,000 tested, about 20% had one in any assay.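 Single-concentration screen, 48 h exposure, 96-well plates. Endpoint: percent growth. Below 10 = active.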 Values without a mark were called inactive. The source made the active and inactive calls.

For this assay, the system named is HCT-15 colon. Briefly: NCI-60 one-dose screen, 48 h (100 = growth as untreated, 0 = no growth, -100 = all killed). The note with it: 10 µM unless noted. As for the experimental part: Growth inhibition of the HCT-15 human tumor cell line is measured as a screen for anti-cancer activity. Cells are grown in 96 well plates and exposed to the test compound for 48 hours. Compounds are tested at a single concentration, which is 10^-5 M for most compounds. The reported endpoint is percent growth (GI% or GIPRCNT), where numbers from 0 - 100% represent growth inhibition, and numbers from -100% - 0 represent cell death. For example, a value of 40 represents 60% growth inhibition. A value of 0 means no net growth occurred over the course of the experiment. A value of -40 indicates 40% of cells at the beginning of the experiment died by the end of the experiment. A value of -100 means all cells are dead at the end of the experiment.
NCI-60 Human Tumor Cell Lines Screen was performed using the standard one-dose NCI protocol, which is described in more detail at https://dtp.cancer.gov/discovery_development/nci-60/default.htm.
Compounds with GIPRCNT values below 10 were considered active. Activity score was based on GIPRCNT using the following formula: […]
Score is 0 for GIPRCNT values of 100 or above, 50 for GIPRCNT values of 0, and 100 for GIPRCNT values of -100.
As to `COc1ccc2c(c1)c(-c1ccc(-c3cn(C)c4ccc(OC)cc34)o1)cn2C`, the growth was 56.2%. The same measure for `O=C1c2cccc3cccc(c23)C(=O)N1Nc1nc(NC2CCCCC2)nc(N2CCOCC2)n1`: 93.1%.

In the case of `CCN1C(=O)N(CC)C2Nn3c(s/c(=C4\C(=O)N(CCC(C)C)c5ccccc54)c3=O)=NC21` (stereo not given), the growth was 47%.

As for `COc1cc(/C=C/C(=O)/C=C/c2cc(OC)c3c(c2OC)OCO3)c(OC)c2c1OCO2`, the growth is 31.9%.

For the compound `CC1=C(SCCC(=O)OC(C[Se]C2=C(C)C(=O)c3ccccc3C2=O)C(=O)NC(C)(C)C)C(=O)c2ccccc2C1=O` (stereo not given), the growth is 1.48% (active). With `NCCOc1ncccc1/C=C1\C2C=CC=CC2C2C=CC(F)=CC12` (stereo not given), the growth was 7.3% (active). For `c1ccc(CO[C@H]2CO[C@H]3[C@@H]2OC[C@@H]3Oc2ccc(Nc3ncnc4ccsc34)cc2)cc1`, the growth is 78.7%. The value for `CCOC(=O)c1[nH]c(C)c(C(=O)OCc2ccccc2C#N)c1C` was 60.8%. The value for `COc1ccc(/C=C(/C#N)n2nnc3cccc(F)c32)cc1` was 13.2%; that for `COc1cc(CCC[P+](c2ccccc2)(c2ccccc2)c2ccccc2)c(OC)c2c1OCO2` was 93.1%; that for `O=c1c2cccc(Cl)c2sc2c(NCCCNCCO)nc3ccccc3c12` was -24.3% (active). The same measure for `Cc1ccc(NC2=C(Cl)C(=O)c3nc(C)ccc3C2=O)cc1`: -77.1% (active); for `Cc1nc2ccccc2n1CC1C(=O)NC(=O)NC1=O`: 106%.

In the case of `[O-][n+]1c2ccccc2[n+]([O-])c2c3ccccc3[nH]c21`, the growth was 78.7%.

On to `CS(=O)(=O)Nc1cc(-c2ccc3ncnc(Nc4cccc(Cl)c4F)c3c2)cnc1Cl`, for which the growth is 41.9%. The same measure for `N#C/C(=C\c1cccc2cnccc12)n1nnc2cccc(F)c21`: 10.2%; for `O=C(S)CNC(=O)c1ccccc1`: 112%.

Regarding `S=c1nc(-c2ccccc2)oc(=NC2CCCCC2)n1C1CCCCC1`, the growth is 16.1%.

Consider `COc1cccc2c(=O)c3c(sc12)c(NCCCN)nc1ccccc13`, for which the growth was 28.9%.

Regarding `COc1ccc(-c2ncnc3c2ncn3CC#CCCl)cc1`, the growth was 49.6%. The value for `Cc1nc(S(=O)(=O)c2ccccc2)c(S(=O)(=O)Cc2ccc([N+](=O)[O-])cc2)o1` was 82.5%.

On to `COc1cc(C2CC(c3cccc(Br)c3)=NN2C(C)=O)cc(OC)c1OC` (stereo not given), for which the growth was 13.4%. The value for `O=c1c2cc(F)ccc2sc2c(NCCCNCCO)nc3ccccc3c12` was -9.91% (active). Take `O=C(/C=C/c1sc(Cl)nc1Cl)c1ccc(F)cc1`: the growth is 31.2%. The same measure for `CCCCn1c(=O)c(-c2cc(-c3ccc(Cl)cc3)nc(-c3ccc(Cl)cc3)c2)cc2cc(Cl)ccc21`: 97.8%; for `CCC12CCC[N+]3([O-])CCC4(C(=Nc5ccccc54)C(O)(C(=O)OC)C1)C23` (stereo not given): 108%; for `NC1=C(c2nn[nH]n2)C(c2ccccc2Cl)c2ccc3ccccc3c2O1` (stereo not given): 46.8%. As for `CNC(C)[C@H]1CCC2C3CCC4C[C@@H](N(C)C(=O)c5ccccc5)CC[C@]4(C)C3CC[C@@]21C` (stereo not given in full), the growth was -42.2% (active).

Take `NCCCNc1nc2ccccc2c2c(=O)c3cc(C(F)(F)F)ccc3sc12`: the growth is -55.7% (active). The value for `c1cc2nc(-c3cn[nH]c3)c3c(c2cc1-c1cn[nH]c1)C1CCC3C1` (stereo not given) was 47.2%; that for `O=C(N/N=C/[C@@H](O)[C@H](O)[C@H](O)CO)c1ccc(NC(=O)c2cccnc2)cc1` was 103%. The value for `O=C(N=c1oc2ccccc2cc1-c1cc2ccccc2[nH]1)Nc1ccc(Cl)cc1` was 107%. The value for `CCOc1cccc(NC2=C(Br)C(=O)C(C)=C(C)C2=O)c1` was 98.6%.

In the case of `CCCCCCNC(=O)Oc1ccc(/C(=C(\C)c2ccc(Cl)cc2)c2ccc(OCCN3CCCCC3)cc2)cc1`, the growth was 8.87% (active). The value for `CN(C)CCS(=O)(=O)Nc1cc(-c2ccc3ncc(C#N)c(Nc4ccc(F)c(Cl)c4)c3c2)cnc1Cl` was -14.6% (active); that for `CCN(CC)CCNc1nc2ccccc2c2c(=O)c3cc(Cl)ccc3sc12` was 39.8%. The value for `Cc1ccc(S(=O)(=O)N/N=C/C2(c3ccccc3)CC2)cc1` was 115%. The value for `Cc1nn(-c2ccccc2)c2c1N=c1s/c(=C\c3ccc(C(F)(F)F)cc3)c(=O)n1CN2` was 70.1%; that for `Cc1cccc(NCc2cn(-c3ccc(C(=O)O)cc3)nc2-c2ccc(C(=O)O)cc2)n1` was 107%; that for `N#Cc1cccc(NC(=O)c2cc(-c3ccc(F)cc3F)ccc2O)c1` was 13.3%.
